# Article PMC4336329 (PLoS ONE, 2015)
# The whole screen tested about 310,000 compounds, of which about 14,000 (4.5%) showed an effect of 50% or more. The effect is printed as a negative number. This excerpt belongs to a sample that is enriched for strong results.
# Target: human ether-à-go-go-related gene (hERG) potassium channel (human, UniProt Q12809)
# Assay: primary screen, population patch clamp on CHO cells stably expressing hERG; higher = less effect of the substance
# 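Note: peak tail current of the secondary pulse compared with the same well before compound.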
# Sequence of human ether-à-go-go-related gene (hERG) potassium channel (Q12809 whole entry, looked up): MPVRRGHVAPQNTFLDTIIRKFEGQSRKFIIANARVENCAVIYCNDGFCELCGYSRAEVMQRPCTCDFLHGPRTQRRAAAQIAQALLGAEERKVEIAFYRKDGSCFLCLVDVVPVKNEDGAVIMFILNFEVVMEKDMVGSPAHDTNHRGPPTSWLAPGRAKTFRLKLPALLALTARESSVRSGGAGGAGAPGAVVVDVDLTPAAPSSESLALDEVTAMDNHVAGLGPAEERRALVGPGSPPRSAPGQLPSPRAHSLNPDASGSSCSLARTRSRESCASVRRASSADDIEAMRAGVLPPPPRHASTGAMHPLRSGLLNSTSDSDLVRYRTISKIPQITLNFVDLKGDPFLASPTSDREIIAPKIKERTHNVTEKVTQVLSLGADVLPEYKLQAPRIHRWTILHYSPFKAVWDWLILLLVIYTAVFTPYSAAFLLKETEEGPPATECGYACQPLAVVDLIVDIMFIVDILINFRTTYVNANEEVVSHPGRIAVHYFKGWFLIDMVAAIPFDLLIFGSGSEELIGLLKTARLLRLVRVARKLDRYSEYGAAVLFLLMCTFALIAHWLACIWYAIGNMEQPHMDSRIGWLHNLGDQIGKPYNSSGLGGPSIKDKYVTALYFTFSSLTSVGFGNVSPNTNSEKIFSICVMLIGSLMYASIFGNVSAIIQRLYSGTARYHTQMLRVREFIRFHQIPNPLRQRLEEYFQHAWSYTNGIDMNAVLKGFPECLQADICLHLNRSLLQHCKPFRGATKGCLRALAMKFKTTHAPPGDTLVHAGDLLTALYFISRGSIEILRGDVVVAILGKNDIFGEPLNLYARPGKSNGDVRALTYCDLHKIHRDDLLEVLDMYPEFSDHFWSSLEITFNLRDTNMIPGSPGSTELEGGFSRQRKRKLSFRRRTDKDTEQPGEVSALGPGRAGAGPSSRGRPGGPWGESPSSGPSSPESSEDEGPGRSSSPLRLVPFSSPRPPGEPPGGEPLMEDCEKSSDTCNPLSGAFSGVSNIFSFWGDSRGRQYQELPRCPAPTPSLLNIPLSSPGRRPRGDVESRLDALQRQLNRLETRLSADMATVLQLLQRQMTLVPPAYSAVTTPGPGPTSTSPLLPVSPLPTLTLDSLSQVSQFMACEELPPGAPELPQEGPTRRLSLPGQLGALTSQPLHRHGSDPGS
row,SMILES,"hERG current change (%, negative = inhibition) at 10uM [%]"
1,CC(C)CCNC(=S)Nc1ccc2nc3n(c(=O)c2c1)CCCCC3,-46.2
2,CC(C)c1onc(C(=O)N2C(C)CCCC2C)c1[N+](=O)[O-] (centres unmarked),18.8
3,COc1ccccc1N1CCN(C(=O)c2ccccc2Oc2ccccc2)CC1,-25.7
4,C/C(=N\Nc1ccc2nncn2n1)c1ccc(Br)s1,6.83
5,Cc1cc(C)c2c(CN3CCN(C)CC3)cc(=O)oc2c1,-73.3
6,CCOC(=O)C1C(=O)C=C(c2ccc(NS(C)(=O)=O)cc2)CC1c1ccco1 (centres unmarked),-80.3
7,COc1ccc(C(=O)NCC(=O)N/N=C/C(C)=C/c2ccccc2)cc1OC,-1.63
8,CCOC(=O)CSCC(=O)N1CCC(Cc2ccccc2)CC1,3.24
9,COc1ccc(N2CCN(C(=O)COC(=O)c3ccc(OC(F)F)cc3)CC2)cc1,-26.5
10,CC(=O)N1CCc2cc(Br)cc(S(=O)(=O)NCCCN(C)Cc3ccccc3)c21,-38.3
11,CC/C(=N\NC(=O)c1c[nH]c2ccccc12)c1cccs1,10.9
12,CCC1Nc2ncnc(N3CCN(c4ccccc4)CC3)c2N(Cc2ccc(Cl)cc2)C1=O.O=C(O)C(F)(F)F (centres unmarked),-17.4
13,COc1ccc(Cl)cc1NC(=O)CCCN1C(=O)CCC1=O,14.4
14,COc1ccc(C(CNC(=O)c2cc3ccccc3o2)N2CCCCC2)cc1 (centres unmarked),-51.6
15,CCc1nnc(NS(=O)(=O)c2ccc(Nc3ccc([N+](=O)[O-])c4nonc34)cc2)s1,46.6
16,COc1ccc(-c2noc(CCC(=O)NCCCN3CCN(c4ccc(F)cc4)CC3)n2)cc1,-67.4
17,CC(C)N(Cc1ccccc1)C(=O)CN1C(=O)COc2ccc(S(=O)(=O)NC3CCCC3)cc21,-36.1
18,CC1Cc2ccccc2N1c1ncnc(N)c1[N+](=O)[O-] (centres unmarked),-24.2
19,O=C(CCCc1nc2ccccc2s1)NCc1ccc(F)cc1,-37.4

row,SMILES,"hERG current change (%, negative = inhibition) at 10uM [%]"
1,COc1ccccc1N1CCN(C(=O)c2cn(Cc3ccccc3)nc2-c2cccnc2)CC1,-8.12
2,CCOC(=O)c1c(C)[nH]c(C)c1S(=O)(=O)N(C)CC(=O)NCc1cccc(C)c1,-13.3
3,Cc1ccc(Cl)c(OCC(=O)Nc2cc(S(=O)(=O)N3CCOCC3)ccc2N2CCCC2)c1,-15.4
4,COC(=O)C(CCCCNC(=O)c1ccc([N+](=O)[O-])cc1)NC(=O)c1ccc([N+](=O)[O-])cc1 (centres unmarked),-76.3
5,C[C@H](NC(=O)c1nc[nH]c1C(=O)N(C)Cc1ccccc1)C(=O)OC(C)(C)C,5.67
6,CCC(C)(C)NC(=O)CN(C(=O)CNS(=O)(=O)c1ccccc1)c1ccc2c(c1)OCCO2,6.92
7,COc1ccc(OC)c(CN2CCN(C(=O)Cc3ccccc3)CC2)c1.O=C(O)C(=O)O,-4.63
8,CCOC(=O)c1c(CN(C)C)oc2cc(CN(C)C)c(O)c(CSc3ccccc3)c12.Cl,-19.3
9,COC(=O)CSc1nnc(SCc2ccccc2)s1,7.89
10,Cc1ccccc1NC(=O)CSc1ccncc1,-1.94
11,CCc1ccc(N2CC(O)(c3cccs3)[N+]3=C2SCCC3)cc1.[Br-] (centres unmarked),-70
12,C[C@H]1CN=C(N(C)C)N1CCc1ccccc1,6.72
13,COc1cccc(=O)c2c(C)oc(C)c12,3.11
14,Cc1ccc(NC(=O)/C(=C\c2ccccc2)NC(=O)/C=C/c2ccccc2)cc1,-12.9
15,C=CCn1c(COc2ccc(Cl)cc2)nnc1SCC(=O)NCC(=O)OCC,-31.4
16,COC(=O)C1=C(N)Oc2cc(C)n(CC3CCCO3)c(=O)c2C1c1ccc(Cl)c(Cl)c1 (centres unmarked),3.95
17,O=C(NCCN1CCOCC1)C1CCC(=O)N1Cc1ccc(F)cc1 (centres unmarked),1.05
18,CCOC(=O)c1cc2c(=O)n3cccc(C)c3nc2n(Cc2ccco2)c1=NC(=O)c1ccccc1,-37.2
19,Cc1ccc(-c2nc3cnccn3c2Nc2ccc3c(c2)OCCO3)o1,-23.8

row,SMILES,"hERG current change (%, negative = inhibition) at 10uM [%]"
1,COc1cc(CNc2ccc3[nH]c(=O)[nH]c3c2)cc(Cl)c1OCC(=O)NC(C)(C)C,4.56
2,O=C(c1ccco1)N1CCN(C(=O)c2cc3cc([N+](=O)[O-])ccc3oc2=O)CC1,-52.4
3,COc1ccc(NS(=O)(=O)c2ccc(Oc3ncccn3)cc2)cc1,3.85
4,Cc1ccc(CN2CCN(Cc3cccn3-c3ccccn3)CC2CCO)o1 (centres unmarked),-66.1
5,Cc1ccc(N2CCN(CCCN3C(=O)C4CCCN4C3=O)CC2)cc1.Cl (centres unmarked),-7.45
6,CC(C)=CCCC(C)N(C=O)C(C)CCC=C(C)C (centres unmarked),-1.01
7,C[n+]1cc(-c2ccccc2)n2c1CCCCC2.[I-],4.03
8,O=C(NCc1ccccc1)C1CCN(S(=O)(=O)c2ccc(Cl)cc2)CC1,3.16
9,COc1cccc(NC(=O)CSc2nc3ccccc3c(=O)n2CCCC(=O)NCCCN2CCOCC2)c1,-59.8
10,O=c1c2ccccc2[nH]c(=S)n1CCCN1CCN(c2ccccc2)CC1,-19.7
11,CC(OCCN1CCCC1)(c1ccc(F)cc1)c1ccc(F)cc1.Cl,-63.1
12,c1ccc(OCCCCN2CCOCC2)cc1,-14.5
13,Cc1ccc(C)c(NC(=O)CSc2nc(=O)n(CCN3CCOCC3)c3c2CCCC3)c1,-24.2
14,CC(C)CCC(CCN1CCOCC1)c1ccc2c(c1)OCO2.Cl (centres unmarked),-72.9
15,CN1C(=O)c2ccc(C(=O)Nc3ccc(Br)cn3)cc2C1=O,7.17
16,O=C(Cn1cc2c(n1)CCCC2)N1CCCC1,5.98
17,COc1cccc(CN2CCN(S(=O)(=O)c3ccccc3)CC2)c1OC,-4.11
18,O=C(COC(=O)CNC(=O)c1ccco1)Nc1ncc(Cl)cc1Cl,7.02
